What all share (details): mRNA level, 48 h; actives raise or lower the signal
Read-out in assay [1]: Apoptosis regulator Bcl-2 (Homo sapiens) (UniProt P10415)
Nature of the assay: LTEA_HepaRG_BCL2: Life Technologies and Expression Analysis (LTEA) Assay for Bcl-2 gene using HepaRG (AID 2283475). An outline of the steps:
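Expression change of BCL2 mRNA in HepaRG after 48 h dosing, quantified by TaqMan qRT-PCR against three endogenous controls. Concentration-response used eight points up to 100 uM, vehicle 0.5% DMSO.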

Read-out in assay [2]: Bcl-2 (BID) gene, BID (gene 637)
As to the kind of experiment: LTEA_HepaRG_BID: Life Technologies and Expression Analysis (LTEA) Assay for Bcl-2 (BID) gene using HepaRG (AID 2283476). An outline of the steps:
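Gain or loss of BID expression is fitted relative to 0.5% DMSO vehicle. Human HepaRG liver cells received a 48 h chemical exposure over an eight-point concentration range.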

Read-out in assay [3]: Caspase-3 (Homo sapiens) (UniProt P42574)
Nature of the assay: LTEA_HepaRG_CASP3: Life Technologies and Expression Analysis (LTEA) Assay for cysteine-aspartic acid protease (CASP3) using HepaRG (AID 2283477). An outline of the steps:
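HepaRG, 48 h exposure, 8 conc. (top 100 uM, half-log steps, duplicate), 0.5% DMSO vehicle; qRT-PCR of CASP3 transcript, housekeeping-normalised (ACTB/GAPDH/POLR2A); bidirectional curve fit vs DMSO baseline.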

Read-out in assay [4]: Cytochrome P450 (CYP24A1), CYP24A1 (gene 1591)
Nature of the assay: LTEA_HepaRG_CYP24A1: Life Technologies and Expression Analysis (LTEA) Assay for Cytochrome P450 (CYP24A1) using HepaRG (AID 2283478). An outline of the steps:
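qRT-PCR read-out: CYP24A1 transcript levels normalized to three housekeeping genes, bidirectional curve fits against 0.5% DMSO baseline. Human HepaRG cells treated 48 h with chemicals at eight concentrations from 100 uM in half-log steps.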

Read-out in assay [5]: Cytochrome P450 (CYP1A2), CYP1A2 (gene 1544)
Nature of the assay: LTEA_HepaRG_CYP1A2: Life Technologies and Expression Analysis (LTEA) Assay for Cytochrome P450 (CYP1A2) using HepaRG (AID 2283479). An outline of the steps:
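HepaRG, 48 h exposure, top 100 uM, half-log 8-pt, 0.5% DMSO vehicle, duplicates. Readout: TaqMan qRT-PCR of CYP1A2 mRNA, housekeeping-normalized (ACTB/GAPDH/POLR2A). Gain/loss fit relative to DMSO baseline.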

Read-out in assay [6]: cysteine-aspartic acid protease (CASP8), CASP8 (gene 841)
Nature of the assay: LTEA_HepaRG_CASP8: Life Technologies and Expression Analysis (LTEA) Assay for cysteine-aspartic acid protease (CASP8) using HepaRG (AID 2283480). An outline of the steps:
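Differentiated human HepaRG cells, plated 48 h then switched to serum-free induction medium, were exposed in duplicate for 48 h to 8 half-log concentrations up to 100 uM in 0.5% DMSO. CASP8 mRNA was quantified by qRT-PCR, normalized to ACTB/GAPDH/POLR2A.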

Read-out in assay [7]: Cytochrome P450 (CYP2B6), CYP2B6 (gene 1555)
Nature of the assay: LTEA_HepaRG_CYP2B6: Life Technologies and Expression Analysis (LTEA) Assay for Cytochrome P450 (CYP2B6) using HepaRG (AID 2283481). An outline of the steps:
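Read-out is CYP2B6 mRNA by TaqMan qRT-PCR, normalized to three housekeeping genes and fitted bidirectionally against 0.5% DMSO baseline. Human HepaRG cells received test chemicals for 48 h, top concentration 100 uM, half-log dilutions.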

Read-out in assay [8]: Cytochrome P450 2C19 (Homo sapiens) (UniProt P33261)
As to the kind of experiment: LTEA_HepaRG_CYP2C19: Life Technologies and Expression Analysis (LTEA) Assay for CYP2C19 using HepaRG (AID 2283482). An outline of the steps: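 HepaRG, 48 h chemical exposure, 8-pt half-log series from 100 uM in 0.5% DMSO, duplicates. Readout: CYP2C19 mRNA by TaqMan qRT-PCR, housekeeping-normalized. Bidirectional fit vs DMSO baseline; phenobarbital 1mM as induction control.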

Read-out in assay [9]: CYP2C8 (gene 1558)
As to the kind of experiment: LTEA_HepaRG_CYP2C8: Life Technologies and Expression Analysis (LTEA) Assay for CYP2C8 using HepaRG (AID 2283483). An outline of the steps: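 Differentiated human HepaRG cells were exposed for 48 h in serum-free induction medium to eight half-log concentrations up to 100 uM in 0.5% DMSO, in duplicate. CYP2C8 mRNA was measured by TaqMan qRT-PCR, normalized to ACTB, GAPDH and POLR2A, and fitted bidirectionally against DMSO.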

Read-out in assay [10]: CYP2C9 (gene 1559)
Nature of the assay: LTEA_HepaRG_CYP2C9: Life Technologies and Expression Analysis (LTEA) Assay for CYP2C9 using HepaRG (AID 2283484). An outline of the steps: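 Differentiated human HepaRG cells were exposed 48 h in serum-free induction medium to eight half-log concentrations up to 100 uM in 0.5% DMSO. CYP2C9 mRNA was measured by qRT-PCR, normalized to ACTB, GAPDH and POLR2A, and fitted bidirectionally against DMSO.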

Active and inactive are the calls of the source. Rule for the calls: active = hit-call score of the fitted dose curve at least 0.9, where 1 is the maximum; inactive = score below 0.9.

Chain of Apoptosis regulator Bcl-2 (Homo sapiens) (P10415 whole entry, looked up): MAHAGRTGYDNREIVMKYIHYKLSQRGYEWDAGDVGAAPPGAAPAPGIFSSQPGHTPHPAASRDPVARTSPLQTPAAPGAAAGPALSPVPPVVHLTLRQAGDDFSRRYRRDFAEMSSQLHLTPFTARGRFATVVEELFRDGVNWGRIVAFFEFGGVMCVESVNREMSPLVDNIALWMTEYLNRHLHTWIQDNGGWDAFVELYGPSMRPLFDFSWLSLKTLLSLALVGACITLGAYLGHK
Chain of Caspase-3 (Homo sapiens) (P42574 whole entry, looked up): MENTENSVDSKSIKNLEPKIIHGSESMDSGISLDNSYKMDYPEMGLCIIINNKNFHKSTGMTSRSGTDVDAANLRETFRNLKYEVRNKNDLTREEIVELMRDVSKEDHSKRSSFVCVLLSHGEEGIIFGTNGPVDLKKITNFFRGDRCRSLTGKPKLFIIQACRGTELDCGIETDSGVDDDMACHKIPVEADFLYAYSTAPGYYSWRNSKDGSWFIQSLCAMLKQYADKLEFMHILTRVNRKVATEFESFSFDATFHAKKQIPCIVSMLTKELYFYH
Chain of Cytochrome P450 2C19 (Homo sapiens) (P33261 whole entry, looked up): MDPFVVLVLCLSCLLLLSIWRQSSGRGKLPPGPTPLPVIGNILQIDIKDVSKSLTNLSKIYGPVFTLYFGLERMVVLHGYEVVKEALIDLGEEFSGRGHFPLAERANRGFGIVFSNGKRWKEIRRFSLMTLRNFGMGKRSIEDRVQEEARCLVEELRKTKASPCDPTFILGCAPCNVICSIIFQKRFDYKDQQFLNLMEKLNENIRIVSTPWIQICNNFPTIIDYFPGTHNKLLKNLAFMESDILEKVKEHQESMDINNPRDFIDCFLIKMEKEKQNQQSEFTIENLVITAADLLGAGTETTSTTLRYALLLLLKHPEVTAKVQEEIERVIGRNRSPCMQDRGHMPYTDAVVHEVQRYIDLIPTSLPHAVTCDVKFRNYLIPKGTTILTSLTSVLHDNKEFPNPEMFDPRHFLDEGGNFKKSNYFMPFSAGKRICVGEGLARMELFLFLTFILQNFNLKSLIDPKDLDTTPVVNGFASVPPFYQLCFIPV

As a reminder, the AC50 is the midpoint of the concentration-response curve, whichever way the signal moves. In the case of `Oc1c(Cl)c(Cl)c(Cl)c(Cl)c1Cl`, the result in [1] and in [4] was inactive. The half-maximal activity concentration (AC50) in [2] was 4.97 µM (active); in assay [3] it was 6.5 µM (active); in assay [5] it was 3.83 µM (active); in assay [6], 6.64 µM (active); in assay [7] it was 3.43 µM (active); in [8], 4.27 µM (active). Also, the AC50 in assay [9] was 4.44 µM (active); in assay [10] it was 3.08 µM (active).
Consider `CN(C)c1nc(=O)n(C2CCCCC2)c(=O)n1C`, for which the call in [1], in assay [2], in [3], in assay [4], in assay [5] and in assay [6] was inactive. Moreover, the call in assay [8], in [9] and in [10] was inactive. The AC50 in assay [7] was 33.6 µM (active).
Consider `CCCCCCCCOC(=O)c1ccccc1C(=O)OCCCCCCCC`, for which the result in [1], in assay [2], in assay [3], in [4], in assay [5] and in assay [6] was inactive. Further, the call in [8], in assay [9] and in assay [10] was inactive. Also, the concentration at half-maximal activity (AC50) in assay [7] was 16.3 µM (active).
On to `CC#Cc1cc(C)nc(Nc2ccccc2)n1`, for which the compound was classed as inactive in assay [1], in assay [2], in [3], in assay [4] and in assay [6]. In addition, the AC50 in [5] is 7.61 µM (active); in [7], 10.3 µM (active); in [8], 24.9 µM (active); in assay [9], 48 µM (active); in assay [10], 19.8 µM (active).
In the case of `C[C@]12CCC(=O)C=C1CC[C@@H]1[C@@H]2CC[C@@]2(C)[C@H]1CC[C@]2(C)O`, the AC50 in [1] was 10.9 µM (active); in assay [2], 45.8 µM (active); in assay [5], 45.8 µM (active); in assay [7] it was 10.8 µM (active); in [8] it was 0.207 µM (active). For the same compound, the compound was classed as inactive in assay [3], in assay [4], in assay [6], in assay [9] and in [10].
On to `O=S(=O)(O)C(F)(F)C(F)(F)C(F)(F)C(F)(F)F`, for which the result in [1], in assay [2], in [3], in assay [4], in assay [5] and in assay [6] was inactive. In addition, the compound was called inactive in assay [8], in [9] and in [10]. In addition, the AC50 in assay [7] was 52.5 µM (active).
Consider `CC1=C2C[C@H]3[C@@H](CC=C4C[C@@H](O)CC[C@@]43C)[C@@H]2CC[C@]12O[C@@H]1C[C@H](C)CN[C@H]1[C@H]2C`, for which the compound was called inactive in assay [1], in [2], in [3], in [4], in [5] and in [6]. Moreover, the call in assay [7], in assay [8], in [9] and in assay [10] was inactive.
As to `ClC1=C(Cl)[C@]2(Cl)[C@@H]3[C@@H](Cl)[C@H]4O[C@H]4[C@@H]3C1(Cl)C2(Cl)Cl`, the compound was classed as inactive in assay [1], in [2], in [3], in assay [4], in assay [5] and in assay [6]. The compound was classed as inactive in assay [9] and in assay [10]. For the same compound, the figures for the AC50 in assay [7] and in [8] were 0.526 µM (active) and 1.21 µM (active), respectively.
Take `CCC(=O)O[C@H]1CC[C@H]2[C@@H]3CCC4=CC(=O)CC[C@]4(C)[C@H]3CC[C@]12C`: the compound was classed as inactive in [1], in assay [2], in [3], in assay [4], in [5] and in assay [6]. Moreover, the call in assay [9] and in [10] was inactive. Moreover, the AC50 in assay [7] is 50 µM (active); in [8] it was 3.23 µM (active).
`Nc1ccc(-c2ccc(N)cc2)cc1`: the outcome in assay [1], in assay [2], in assay [3], in assay [4], in assay [5] and in assay [6] was inactive. Moreover, the compound was called inactive in assay [8], in assay [9] and in assay [10]. For the same compound, the concentration at half-maximal activity (AC50) in assay [7] was 50 µM (active).
On to `Clc1ccc(C(c2ccccc2Cl)C(Cl)(Cl)Cl)cc1` (centres undefined), for which the compound was called inactive in [1], in [2], in assay [3], in assay [4], in assay [5] and in assay [6]. Further, the compound was called inactive in assay [10]. The AC50 in [7] is 0.213 µM (active); in assay [8], 1.76 µM (active); in assay [9], 0.794 µM (active).
For `CCSC(=O)N(CC)C1CCCCC1`, the call in [1], in assay [2], in [3], in assay [4], in [5] and in assay [6] was inactive. Further, the compound was classed as inactive in [8] and in assay [10]. The concentration at half-maximal activity (AC50) in [7] is 32.9 µM (active).
On to `O=NN(c1ccccc1)c1ccccc1`, for which the result in assay [1], in assay [3], in assay [4], in assay [6] and in assay [9] was inactive. For the same compound, the AC50 in [2] was 78.2 µM (active); in assay [5] it was 50 µM (active); in assay [7], 10.6 µM (active); in [8], 7.3 µM (active); in [10] it was 0.273 µM (active).
Turning to `CC(C)C(=O)OCC(C)(C)C(OC(=O)C(C)C)C(C)C` (centres undefined), the result in [1], in [2], in assay [3], in assay [4], in assay [5] and in assay [6] was inactive. Moreover, the outcome in [7], in [8], in assay [9] and in assay [10] was inactive.
Turning to `C=CC(=O)NCNC(=O)C=C`, the result in assay [1], in assay [2], in assay [3], in [4], in [5] and in assay [6] was inactive. The compound was classed as inactive in assay [7], in [8], in assay [9] and in assay [10].
For `O=C(O)C(F)(F)C(F)(F)C(F)(F)C(F)(F)C(F)(F)F`, the compound was classed as inactive in assay [1], in [2], in assay [4], in [5] and in assay [6]. The AC50 in assay [3] was 9.92 µM (active); in [7], 19.6 µM (active); in assay [8], 5.35 µM (active); in [9], 8.32 µM (active); in assay [10], 9.92 µM (active).
